Compound activity (PubChem)
TDP1 cell noCPT – qHTS for Inhibitors of human tyrosyl-DNA phosphodiesterase 1 (TDP1): qHTS in cells in absence of CPT. DT40 Tdp1-/- hTDP1 cells, no CPT, ATP luminescence, 48 h. Potency, µM (highest dose often 46.2 µM), for the others: top-dose activity change, negative = growth inhibition, hits mostly inhibitors. actives 15% (n = 420,000); further: potency means the concentration at half of the fitted maximal effect; on the % scale 0 is the no-effect control and ±100 the full control effect; nearly all actives have a fitted effect of over 55% in size
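Growth kinetics read by CellTiter-Glo luminescence after ≥48 hr at 37 °C. Cells: DT40 Tdp1-/- stably carrying human TDP1, 400 per well, compound exposure in the absence of CPT (DMSO vehicle).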
TGFb inhibitor – inhibitors of TGF-b signaling; actives 1.2% (n = 410,000); AID 588855; Potency, µM (top dose mostly 46.1 µM), for inactives: at the top dose activity, negative = inhibition, usual class: inhibitors; HepG2 CAGA-GFP TGF-b/SMAD3 reporter, GFP fluorescence, 18 h; TGF-beta stimulated, 500 pg/mL final; further: potency means the concentration at half of the fitted maximal effect; on the % scale 0 is the no-effect control and ±100 the full control effect; nearly all actives have a fitted effect of over 65% in size
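Using HEPG2 CAGA-GFP reporter cells at 1000 cells/well, we pinned test compounds, stimulated with recombinant TGF-beta (500 pg/mL final) and measured total well GFP after 18 h.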
HepG2 tox – kills HepG2 cells in TGF-b inhibitor counter-screen; Potency, µM (doses to about 46.1 µM), for inactives: at the highest dose activity change, negative = cytotoxicity, actives largely listed as cytotoxic; HepG2 CAGA-GFP viability, ATP luminescence, 18 h; actives 0.76% (n = 410,000); further: potency means the concentration at half of the fitted maximal effect
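CellTiter-Glo luminescence gave cytotoxicity after 18 hours at 37 degrees C. The cells were HepG2 CAGA-GFP in 1% FBS DMEM, stimulated with 500 pg/mL TGF-beta after compound addition. %Activity was normalised to no-cell wells (complete cell-killing) and DMSO (no toxicity), and curves were fitted and classified.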
IL-1B inflam inh – blocks inflammasome-driven IL-1 beta release; actives 4.7% (n = 360,000); activity change, % at 57.5 µM; THP-1 LPS/ATP IL-1B secretion, AlphaLISA, 16 h; hits give low values; in the data active means activity change below about -50%; inconclusive means mostly about -30% to -49%; further: on the % scale 0 is the no-effect control and ±100 the full control effect
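Secreted IL-1B measured by AlphaLISA bead assay after 16 h compound exposure of THP-1 cells; compounds (final up to 57.5 uM) added 1 h before LPS (250 ng/mL) and ATP (1.25 mM) stimulation; lower signal means less secretion.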
TDP1 cell CPT – growth inhibition of DT40 Tdp1-/-;hTDP1 cells with camptothecin (screen for TDP1 inhibitors) | chicken DT40 Tdp1-/-;hTDP1 cells + 20 nM CPT, ATP luminescence, 48 h | AID 686979 | actives 12% (n = 420,000) | Potency, µM (doses to about 46.2 µM), inactives show at the top dose activity change, negative = growth inhibition, hits mostly inhibitors; further: potency means the concentration at half of the fitted maximal effect; on the % scale 0 is the no-effect control and ±100 the full control effect; nearly all actives have a fitted effect of over 55% in size
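Cell growth measured by CellTiter-Glo luminescence after a minimum 48 h, 37 C compound exposure with 20 nM CPT in Tdp1-knockout DT40 cells stably expressing hTDP1, seeded 400/well; qHTS titration format.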
TDP1 inh – blocks human tyrosyl-DNA phosphodiesterase 1 | Q9NUW8 | recombinant TDP1, AlphaScreen DNA substrate cleavage | Potency, µM (highest dose often 130 µM), for the others: at the top dose activity change, negative = inhibition, usual class: inhibitors | actives 0.28% (n = 350,000) | AID 485290; further: potency means the concentration at half of the fitted maximal effect; on the % scale 0 is the no-effect control and ±100 the full control effect; nearly all actives have a fitted effect of over 40% in size
Target sequence (Q9NUW8 whole entry, looked up): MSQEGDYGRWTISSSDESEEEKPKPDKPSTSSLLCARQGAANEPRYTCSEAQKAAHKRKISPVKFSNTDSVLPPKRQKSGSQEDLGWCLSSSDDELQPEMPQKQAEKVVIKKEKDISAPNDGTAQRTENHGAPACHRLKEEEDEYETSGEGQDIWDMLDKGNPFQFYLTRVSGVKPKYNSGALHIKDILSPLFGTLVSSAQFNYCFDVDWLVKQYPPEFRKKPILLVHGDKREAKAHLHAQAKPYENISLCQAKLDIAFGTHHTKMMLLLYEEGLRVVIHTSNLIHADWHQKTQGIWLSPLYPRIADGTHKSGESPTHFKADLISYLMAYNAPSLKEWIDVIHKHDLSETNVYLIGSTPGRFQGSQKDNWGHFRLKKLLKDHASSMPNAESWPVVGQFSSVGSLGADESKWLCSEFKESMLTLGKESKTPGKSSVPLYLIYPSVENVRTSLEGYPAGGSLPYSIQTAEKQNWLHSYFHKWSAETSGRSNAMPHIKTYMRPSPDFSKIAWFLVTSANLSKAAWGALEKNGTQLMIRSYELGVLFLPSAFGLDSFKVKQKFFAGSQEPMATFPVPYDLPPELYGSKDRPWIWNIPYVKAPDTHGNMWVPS
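Enzyme-compound mixtures sat 15 min at room temperature, followed by a 5 min reaction with 15 nM final substrate and 10 min with AlphaScreen beads. Recombinant human Tdp1 was used at 1 nM final.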
An asterisk follows results filed as active; u = inconclusive; x = no result given; [ ] = remark or other dose. An excerpt weighted towards active compounds, which were near 19% of everything screened. Unless noted, the call rests on the fitted dose curve; in most records, active means well fitted curve in the direction sought with a large enough effect; inconclusive means small, poorly fitted or top-dose-only effect, or another doubt; inactive means no such curve, though single readings can be large; an effect the other way counts as inactive or inconclusive.

SMILES | TDP1 cell noCPT | TGFb inhibitor | HepG2 tox | IL-1B inflam inh | TDP1 cell CPT | TDP1 inh
C=CCN(c1ccccc1OC)S(=O)(=O)c1cccc(C(=O)NCc2cccs2)c1 | 18µM* | -32% | 1% | -14 | 15µM* | -3%
COc1ccc(/C=N/Nc2nc(Nc3ccccc3)nc(N3CCCCC3)n2)c(OC)c1 | 21µM* | -2% | -8% | -14 | u | 4%
COc1ccc(C(=O)NCCn2cc(SCC(=O)Nc3ccccc3)c3ccccc32)cc1OC | u | -10% | 0% | x | u | 10%
O=c1c2ccccc2cnn1Cc1nnc(-c2cccs2)o1 | u | 12% | -7% | 26 | -17% | 0%
CCCCN(CC)CCCNC(=O)c1ccc2c(c1)N(CC)C(=O)c1ccccc1S2(=O)=O | 1% | 0% | -19% | 0 | -17% | x
COc1ccc(-n2c(-c3ccccc3F)nc3c(cnn3-c3ccc(C)cc3)c2=O)cc1 | 13µM* | u | -5% | x | 21µM* | 2%
O=C(Nc1ccccc1)c1ccc(S(=O)(=O)N2CCOCC2)cc1 | -15% | 27% | -22% | -24 | -2% | -3%
CN(CCc1ccccc1)C(=O)c1ccc(NC(=O)Cc2ccc([N+](=O)[O-])cc2)cc1 | u | u | -14% | u | u | 4%
CC(=O)N(c1ccccc1)C1CCCC1 | -12% | 23% | -86% | 10 | -9% | 1%
O=C(c1cc2n(n1)C(C(F)(F)F)CC(c1ccco1)N2)N1CCN(c2ccccn2)CC1 (stereo unspecified) | 26µM* | -13% | -1% | -14 | u | 4%
COC(=O)c1ccccc1NC(=O)c1noc2c1CC(C(C)(C)C)CC2 (stereo unspecified) | 21µM* | 5% | 0% | 6 | u | 2%
O=c1c2ccccc2nc(/C=C/c2ccc(Br)cc2)n1CCO | 23µM* | 17% | 20% | -83* | u | x
CCCCNc1c(-c2ccc(OC)c(Sc3ccc(OC)cc3)c2)nc2ccccn12 | 9.2µM* | u | -64% | -104* | 4.1µM* | x
O=C(NCc1ccccn1)C(=O)N/N=C/c1ccc2c(c1)OCO2 | -2% | 6% | 5% | 0 | -10% | 0%
COc1ccccc1CN1CCOc2ccc(C(C)(O)COc3ccccc3)cc2C1 (stereo unspecified) | -26% | x | x | x | 10%[9.04 µM] | x
CCN(c1cccc(C)c1)S(=O)(=O)c1cccc(C(=O)O)c1 | 6% | 27% | 6% | 9 | -2% | 3%
CNS(=O)(=O)c1cccc(C(=O)OCC(=O)/C=C2/N(C)c3ccccc3C2(C)C)c1 | 18µM* | -12% | -34% | 11 | 21µM* | -5%
CC(=O)c1c(C)[nH]c(C(=O)OCc2ccccc2)c1C | 21µM* | -25% | -21% | -3 | u | 6%
CCOc1ccc(/C=N/n2cc(-c3ccccc3)[nH]c2=S)cc1 | 5.2µM* | u | 14% | -15 | 2.6µM* | 5%
COc1ccc(NC(=O)Nc2nnc(N(CC(C)C)CC(C)C)s2)c(OC)c1 | 18µM* | u | -96% | x | u | 9%
COc1ccc(Nc2nc(-c3ccccc3)nc3ccccc23)cc1S(=O)(=O)N1CCOCC1 | 8.2µM* | u | -33% | -74* | 15µM* | 2%
CC(C)(C)n1ncc2c(=O)n(Cc3ccc(F)cc3)cnc21 | x | 6% | -4% | x | x | x
COc1ccc(CCN2C(=O)N(c3ccc(F)cc3)C(=O)C2CC(=O)Nc2ccccc2)cc1 (stereo unspecified) | u | u | -15% | x | u | 4%
CC(C)NC(=O)C1Cc2c(-c3ccccc3Oc3ccccc3)ccnc2O1 (stereo unspecified) | u | -4% | -5% | -8 | u | x
O=c1oc2ccccc2c(N2CCN(c3ccc(F)cc3)CC2)c1CN1CCCC1 | 16µM* | u | -18% | x | u | 0%
SMILES | TDP1 cell noCPT | TGFb inhibitor | HepG2 tox | IL-1B inflam inh | TDP1 cell CPT | TDP1 inh
COCCCNC(=O)c1c[nH]c2ccc(S(=O)(=O)N3CCc4ccccc43)cc2c1=O | u | u | -29% | -2 | -29% | 3%
O=C(Nc1ccccc1)c1ccc(CN2CCC(Cc3ccccc3)CC2)cc1 | u | 0% | 1% | -19 | u | x
COc1ccc2ncc3c(-c4ccc(C)c(C)c4)nn(CC(=O)Nc4ccccc4)c3c2c1 | 18µM* | 23% | 4% | x | 15µM* | 5%
CCOC(=O)c1ccc(N2CCN(c3cc(Cl)ccc3C)CC2)c(NC(=O)Nc2ccc(OCC)cc2)c1 | 13µM* | 0% | 4% | x | u | 8%
CCCOc1ccc(-c2nn(-c3ccccc3)cc2/C=C2\SC(N)=NC2=O)cc1 | 27% | 1% | 6% | 25 | 1% | -3%
Cc1ccc(NC(=O)Cn2cc(S(=O)(=O)NC(C)C)c(S(=O)(=O)NC(C)C)c2)cc1Cl | -87% | u | -100% | x | u | 1%
Cc1cc(C(=O)Nc2ccc(Cl)cc2)c(C)n1Cc1cccs1 | 8.2µM* | 12% | 15% | x | u | 5%
CCOc1ccc(CCN2C(=O)C(=O)N([C@@H](Cc3ccccc3)CN3CCC[C@@H]3CN3C(=O)C(=O)NC[C@@H]3Cc3ccc(O)cc3)C[C@@H]2Cc2ccccc2)cc1 | 11% | -3% | -2% | 3 | -5% | x
COc1cccc(Oc2ccc(N/C=C/C(=O)C(C)(C)C)cc2)c1 | u | -14% | -5% | -65* | 0% | 1%
Cc1ccc(N2CC(NC(=O)c3ccc4c(c3)OCO4)CC2=O)cc1 (stereo unspecified) | -17% | -5% | -1% | x | 13% | 5%
CCc1ccc(S(=O)(=O)N2CC(=O)Nc3ccccc32)cc1 | -18% | -1% | -4% | 0 | -8% | -2%
COc1ccc(C(=O)Nc2cccc(C)n2)cc1S(=O)(=O)N1CCCc2ccccc21 | 16µM* | -1% | -6% | u | u | x
Cc1ccc(C)n1-c1ccc(C(=O)NCc2cccnc2)cc1 | x | x | x | x | x | 2%
